# High-throughput results as filed in PubChem.
# Rows were chosen to be rich in hits. Some 0.81% of all compounds tested hit in one or more screens of this group.
# Cardiac RTF inh: cardiac RTF calcium desensitization | P19429+P45379 | IANBD-labeled cardiac RTF, Ca2+ fluorescence | inhibition, % at 7.15 µM | 340,000 tested, 0.12% active | AID 493244;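 active means inhibition above the mean inhibition of all tested compounds plus 3 SD, cut at about 17% in these data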;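 further: assay run at fixed EC70 calcium of 1.6 mM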
# IDE cell inh: inhibits human insulin-degrading enzyme in HEK cells. P14735. FAbetaB cleavage, fluorescence polarization. inhibition, % at 5.59 µM. 320,000 tested, 0.41% active;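 active means percent inhibition above the average of all tested compounds plus 3 SD, set per screening campaign, cut at about 16% in these data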;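 further: IDE supplied by intact live HEK cells; FP after avidin binding of uncleaved biotin substrate so inhibition keeps polarization high; 0% = DMSO wells and 100% = 60 µM reference IDE inhibitor Ii1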
# C-LANA FP: blocks KSHV LANA C-terminal domain binding to DNA; MBP-C-LANA/FAM-LBS DNA binding, fluorescence polarization; inhibition, % at 9 µM; 340,000 tested, 0.078% active; AID 504423;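 active means highest replicate inhibition at or above 60% at 9 µM, even if other replicates fall short; inactive means all replicates below 60% inhibition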;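 further: 0% = neutral control wells and 100% = 4 µM acridine orange control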
# IDE act: boosts human insulin-degrading enzyme activity in HEK cells | activation, % at 5.96 µM | FAbeta-B cleavage, fluorescence polarization; 0% vehicle, 100% cell-free pure enzyme wells | P14735 | 340,000 tested, 0.073% active | AID 493087;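 active means activation above the mean of all tested compounds plus 3 SD, set per screening campaign, cut at about 17% in these data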
# cardiac RTF act: cardiac RTF calcium sensitization | IANBD-labeled TnC RTF fluorescence at EC20 calcium; 0% EC20 calcium, 100% full calcium | activation, % at 7.2 µM | 340,000 tested, 0.24% active | AID 493008;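 active means activation above the mean over all tested compounds plus 3 SD, cut at about 30% in these data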;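 further: rise in fluorescence read as greater calcium sensitivity of cardiac thin filaments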
# Keap1 Nrf2 FP: inhibitors of human Keap1-Nrf2 protein-protein interaction; inhibition, % at 9.4 µM; Q14145; Keap1 Kelch-Nrf2 peptide fluorescence polarization, 1536-well; 340,000 tested, 0.15% active; in the data active means inhibition above about 12%;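 further: human Keap1 Kelch domain with fluorescein labeled Nrf2 9mer peptide probe; 0% = neutral control wells and 100% = peptide positive control; higher means more block of Keap1 binding to Nrf2 peptide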
# Target sequence (Q14145 whole entry, looked up, the tested form may be a part): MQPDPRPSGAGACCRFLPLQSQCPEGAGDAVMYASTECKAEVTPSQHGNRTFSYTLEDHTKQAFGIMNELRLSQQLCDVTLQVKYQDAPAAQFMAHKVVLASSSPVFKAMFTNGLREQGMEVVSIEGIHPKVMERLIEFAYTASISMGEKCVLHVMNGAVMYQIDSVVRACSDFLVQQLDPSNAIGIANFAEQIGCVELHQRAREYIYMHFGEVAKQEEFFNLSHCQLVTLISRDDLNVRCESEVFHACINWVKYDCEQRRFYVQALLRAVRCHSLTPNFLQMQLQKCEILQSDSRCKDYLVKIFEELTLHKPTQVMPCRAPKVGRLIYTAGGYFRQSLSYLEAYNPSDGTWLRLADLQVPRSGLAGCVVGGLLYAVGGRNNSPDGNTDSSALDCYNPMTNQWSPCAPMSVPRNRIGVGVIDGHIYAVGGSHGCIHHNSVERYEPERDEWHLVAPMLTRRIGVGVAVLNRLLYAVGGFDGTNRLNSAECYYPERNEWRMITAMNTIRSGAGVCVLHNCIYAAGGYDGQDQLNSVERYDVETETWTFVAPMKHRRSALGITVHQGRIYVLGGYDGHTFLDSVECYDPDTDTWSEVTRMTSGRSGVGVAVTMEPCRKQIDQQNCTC
# IDE cell inh cf: confirmation of human insulin-degrading enzyme inhibitors in cells. AID 435028. inhibition, % at 5.59 µM. HEK cells, FAbetaB cleavage, fluorescence polarization. shares compounds with IDE cell inh. 1,200 tested, 51% active;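 active means mean inhibition across triplicate wells above the cutoff set by the earlier primary insulin-degrading enzyme screen, cut at about 16% in these data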;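 further: 0% = DMSO wells and 100% = 60 µM reference IDE inhibitor Ii1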
# HEK cytotox: kills HEK cells in IDE inhibitor counter-screen. shares compounds with IDE cell inh. HEK293 cytotoxicity, ATP luminescence. inhibition, % at 5.59 µM. 1,200 tested, 28% active; in the data active means inhibition above about 22%;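 further: 0% = vehicle wells and 100% = reference cytotoxic drug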
# Active calls of the source: *; i = inactive; . = no result given.
SMILES,Cardiac RTF inh,IDE cell inh,C-LANA FP,IDE act,cardiac RTF act,Keap1 Nrf2 FP,others
c1ccc(CCCN2CCN(CCOC(c3ccccc3)c3ccccc3)CC2)cc1,-14,-2,0,0,0,-5,
O=C(O)CCCc1ccc(N(CCCl)CCCl)cc1,-1,-2,-5,-1,0,-3,
CCOc1ccc(N2C(=O)/C(=C/c3ccco3)C(=O)NC2=S)cc1,56*,2,20,2,-40,-2,
CCOC(=O)C1C2NC(=O)N(Cc3ccccc3)C1(C)Oc1c(OC)cccc12 (configuration not stated),-6,-3,0,10,-2,2,
O=c1c2ccccc2nc(/C=C/c2ccccc2)n1-c1ccccc1O,3,-3,-1,4,2,3,
Cc1cc2c(C(F)(F)F)cc(=O)oc2c2c1NCCC2,-105,5,2,-12,63*,8,
O=C1NC(=O)N(Cc2ccccc2)C(=O)/C1=C\N1CCCc2ccccc21,-62,12,-1,-48,36*,-34,
O=c1c2ccccc2nc(/C=C/c2ccccc2)n1-c1ccc(O)cc1,2,7,1,3,3,0,
Cn1c(O)c(C=Nc2ccc(Br)cc2)c(=O)n(C)c1=O,-3,4,0,0,4,-1,
CN1/C(=C\C=C2C(=O)NC(=S)NC2=O)C(C)(C)c2ccccc21,i,.,-1,-204,433*,-7,
O=C1NC(=O)N(Cc2ccc(F)cc2)C(=O)/C1=C\C=C\c1ccco1,-21,19*,-4,-18,8,-12,IDE cell inh cf=9;HEK cytotox=12
O=c1c2ccccc2nc(/C=C/c2ccc(O)c(O)c2)n1-c1ccccc1,-2,170*,12,-128,6,-9,IDE cell inh cf=102*;HEK cytotox=21
CN1C(=O)C(=Cc2ccc(N3CCCCCC3)o2)C(=O)N(C)C1=S,-15,12,-2,-27,58*,-10,
COc1cc(/C=C/c2nc3ccccc3c(=O)n2-c2cccc(O)c2)ccc1O,-7,65*,-9,-114,-1,2,IDE cell inh cf=153*;HEK cytotox=19
O=C1CN=C(c2cccc(Br)c2)c2cc(Br)ccc2N1,3,-3,-1,0,-3,-1,
OC12CCCCC1C(c1ccccc1)NCC2 (configuration not stated),3,0,-1,2,210*,1,
O=C(COc1ccc2ccc(=O)oc2c1)N1CCC(C(=O)O)(c2ccccc2)CC1,-10,1,-1,2,-5,-4,
O=Cc1c(C(=O)O)n(Cc2ccc(Cl)cc2)c2ccccc12,-343,9,-11,-24,320*,-85,
COc1ccc(C(=O)OC2CC[C@@]3(C)C4CCC5[C@]6(O)CC(O)[C@@]7(O)C(CN8CC(C)CCC8[C@@]7(C)O)[C@]6(O)C[C@@]53O[C@]24O)cc1OC (some centres not stated),-1,7,0,3,-4,-3,
O=C1NC(=O)N(c2cccc(Br)c2)C(=O)/C1=C/c1ccsc1,6,22*,-2,1,1,-20,IDE cell inh cf=6;HEK cytotox=5
c1ccc2c3c([nH]c2c1)C1(CCNCC1)NCC3,-7,-1,-3,1,13,-3,
CCN1C(=O)NC(=O)/C(=C\c2cn(CC(=O)N3CCCC3)c3ccccc23)C1=O,-50,3,23,0,-5,-10,
COc1cc(/C=C/c2nc3ccccc3c(=O)n2-c2ccccc2O)ccc1O,-11,60*,-1,-61,10,-4,IDE cell inh cf=128*;HEK cytotox=15
CCCCn1c(O)c(C(=O)/C=C/c2c[nH]c3ccccc23)c(=O)[nH]c1=O,-28,1,0,-6,67*,-8,
O=C(c1ccccc1)C1NC1c1ccccc1 (configuration not stated),-4,3,0,20*,9,-3,
SMILES,Cardiac RTF inh,IDE cell inh,C-LANA FP,IDE act,cardiac RTF act,Keap1 Nrf2 FP,others
CC1(C)OC(c2ccccc2)=C/C(=C/C=C2C(=O)NC(=S)NC2=O)O1,.,21*,.,.,.,.,IDE cell inh cf=142*;HEK cytotox=14
Cn1c(O)c(/C=C/C=Nc2ccccc2)c(=O)n(C)c1=S,-39,27*,-5,-17,29,-19,IDE cell inh cf=45*;HEK cytotox=5
O=c1c2ccccc2nc(/C=C/c2ccc(O)cc2)n1-c1ccccc1O,-3,34*,-2,-32,-3,3,
Cc1ccccc1N1C(=O)NC(=O)/C(=C\c2cc(Br)c(N3CCOCC3)o2)C1=O,-51,2,-39,-14,64*,-205,
O=C1NC(=S)SC1=Cc1ccc(N(CCCl)CCCl)cc1,-76,.,-23,-36,94*,-46,
CCC(=NCc1ccco1)c1c(O)n(-c2ccc(C)cc2)c(=O)[nH]c1=O,-7,1,2,-5,-2,-1,
O=C1NC(=O)N(c2ccccc2F)C(=O)/C1=C/c1cn(CC(=O)N2CCOCC2)c2ccccc12,.,2,.,.,.,.,
O=C1NC(=S)NC(=O)C1=Cc1cccc2cc3ccccc3cc12,-6,.,0,-5,6,1,
CCN1CCC(NCC2CCCCC2)CC1,4,5,1,1,-3,-1,
O=C1NC(=O)C2(CCCC2)C(=O)N1,5,.,1,1,-9,1,
COc1cccc2c1C(=O)c1c(O)c3c(c(O)c1C2=O)CC(O)(C(C)=NO)CC3OC1CC(N)C(O)C(C)O1 (configuration not stated),-206,.,114*,8,166*,5,
N#CC(C#N)=Cc1ccc(-c2ccccc2)o1,.,0,.,.,.,.,
O=C1NC(=O)N(c2ccc(Br)cc2)C(=O)/C1=C/c1ccsc1,-9,-1,-1,-5,1,-18,
CCCCCc1nc2c(c(=O)c3ccccc3n2C)c(=O)n1C1CCCCCC1,-6,6,-1,4,3,-2,
C=CCN1C(=O)NC(=O)/C(=C/c2ccoc2)C1=O,-54,19*,0,-11,10,-3,IDE cell inh cf=10;HEK cytotox=8
O=[N+]([O-])c1ccc(N2CCCCCC2)c2nonc12,-456,-21,49,-68,316*,-42,
CCN1C[C@@]2(COC)C3[C@@H](OC)[C@H]4[C@@H]1[C@@]3(C1C[C@H]3[C@H](OC(=O)c5ccccc5)C1[C@]4(OC(C)=O)C[C@H]3OC)[C@@H](OC)C[C@H]2O (some centres not stated),.,9,.,.,.,.,
CC(C)CCOP(N)(=O)Oc1ccccc1Cl (configuration not stated),5,1,0,-9,-5,-4,
N#CC(C#N)=Cc1ccc(-c2ccccc2F)o1,-36,-2,2,2,36*,-3,
